Screening data: PubChem, National Center for Advancing Translational Sciences (NCATS)
Hits are enriched below; roughly 4.2% of the tested compounds scored in any of these assays.
uPA surface inh = qHTS for Inhibitors of Cell Surface uPA Generation; Potency, µM (series often up to 38.3 µM), hits mostly inhibitors; hit rate 0.31% among 330,000; cell surface uPA generation assay, qHTS; active = well fitted inhibition curve with a large enough effect; inconclusive = small, poorly fitted or top-dose-only effect; inactive = no such curve, though single readings can be large or run the other way; tested in mouse RAW 264.7 cells; also: nearly all actives have a fitted effect of over 55% in size
Sfp PPTase inh = qHTS Assay for Inhibitors of Bacillus subtilis Sfp phosphopantetheinyl transferase (PPTase) | 4'-phosphopantetheinyl transferase ffp (Bacillus subtilis), Q9F4F7 | AID 1490, 2009 | Biochemical Sfp PPTase activity, qHTS | Potency, µM, hits mostly inhibitors | hit rate 3.5% among 310,000;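 also: the enzyme is Sfp with the accession as filed and its product quenches rhodamine fluorescence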
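Fluorescence-quenching assay with 15 nM Sfp, 5 uM rhodamine-CoA and 12.5 uM BHQ-2-labelled ybbR peptide in pH 7.6 Hepes/MgCl2 buffer. Enzyme was pre-incubated with compound for 15 min at room temperature. Rate was taken from the 30-min fluorescence change (525/598 nm).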
ClpP mod = qHTS Assay for Activators of ClpP | purified B. subtilis ClpP, FRET peptide cleavage, 20 min | Potency, µM (top dose mostly 57.5 µM) | hit rate 1.9% among 340,000 | AID 651965, 2013 | ATP-dependent Clp protease proteolytic subunit (Bacillus subtilis (strain 168)), P80244; active = well fitted falling curve with a large enough effect; inconclusive = small, poorly fitted or top-dose-only effect; inactive = no such curve, though single readings can be large or run the other way; also: the source files actives as falling curves though it sought activators and does not explain the sign; nearly all actives have a fitted effect of over 65% in size
Target sequence (P80244 whole entry, looked up): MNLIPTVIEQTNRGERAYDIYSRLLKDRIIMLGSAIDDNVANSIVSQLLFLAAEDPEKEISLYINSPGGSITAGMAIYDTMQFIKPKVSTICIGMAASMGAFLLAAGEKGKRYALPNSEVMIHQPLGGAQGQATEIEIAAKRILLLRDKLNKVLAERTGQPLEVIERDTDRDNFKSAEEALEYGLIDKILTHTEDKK
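FRET quenching reversal measured ClpP activation: 10 microg/mL B. subtilis ClpP at pH 8 with the FRET-FV decapeptide, read at 430 nm after 320 nm excitation. The 20-min minus 0-min signal was scaled between DMSO/no-enzyme wells and ADEP (5.8 microM final).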
TCR act = Activators of T cell receptors: qHTS campaign; Potency, µM (top dose mostly 9.22 µM), actives largely listed as activators; AID 504894, 2011; primary human leukocytes, anti-CD3, IL-2 HTRF, 48 h; 330,000 tested, under 10 active
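Compounds are tested in HTS on primary human leukocytes co-incubated with a-CD3 beads for 48 hr. IL-2 output is measured by time-resolved FRET.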
ClpP validation = qHTS Assay for Activators of ClpP: Hit Validation of Inhibitors. purified B. subtilis ClpP, FRET-FV substrate cleavage, 20 min. Potency, µM (series often up to 57.5 µM), usual class: inhibitors. shares compounds with ClpP mod. hit rate 40% among 470; also: nearly all actives have a fitted effect of over 70% in size
A number is an active result. Unless noted, calls follow the shape of the dose curve; as a rule, active = well fitted curve in the direction sought with a large enough effect; inconclusive = small, poorly fitted or top-dose-only effect, or another doubt; inactive = no such curve, though single readings can be large; an effect the other way counts as inactive or inconclusive.

`CCc1ccc(CNC(=O)Cn2nc(-c3ccccc3)ccc2=O)cc1` gave uPA surface inh inactive, Sfp PPTase inh inactive, ClpP mod 4µM, TCR act inactive and ClpP validation inactive.
Fc1ccc2nc(Nc3nc4c(F)cccc4s3)sc2c1 was read as uPA surface inh inactive, Sfp PPTase inh inactive, ClpP mod 8.9µM, TCR act inactive and ClpP validation 4.9µM.
Screening CCC(=O)Nc1cccc(-c2ccc(N3CCN(C)CC3)nn2)c1 returned uPA surface inh inconclusive, Sfp PPTase inh inactive, ClpP mod inactive and TCR act inactive.
`COc1ccc(-c2ccc(N(C)C)cc2)cc1[C@H]1[C@H]2C=CC[C@@H](C)[C@@H]2C(=O)N1Cc1ccccc1` gave uPA surface inh inactive, Sfp PPTase inh inactive, ClpP mod 2.2µM, TCR act inactive and ClpP validation 34µM.
For COC(=O)c1c(NC(=O)/C=C/c2ccc(OC)c(OC)c2)sc2c1CCC2 the results were ClpP mod inactive.
CNC(=S)NNC(=O)c1ccccc1Br was read as uPA surface inh inactive, Sfp PPTase inh inactive, ClpP mod inactive and TCR act inactive.
For Cc1cc(N2CCCCC2)nc2ccc(NC(=O)c3ccc(F)cc3)cc12 the results were ClpP mod inactive and ClpP validation inactive.
For O=C(CSc1nc2ccccc2nc1Cc1ccccc1)N1CCCc2ccccc21 the results were ClpP mod inactive.
`COc1ccc(-c2cc(C(F)(F)F)nc(NCc3ccco3)n2)cc1OC` gave uPA surface inh inactive, Sfp PPTase inh inactive, ClpP mod inconclusive and TCR act inactive.
`CC1Cc2ccccc2N1c1nc(C2CC2)nc2c1nnn2Cc1ccccc1` (stereo not drawn) gave uPA surface inh inactive, Sfp PPTase inh inactive, ClpP mod 7.1µM, TCR act inactive and ClpP validation 27µM.
`O=C(Nc1ccc(Br)cc1)C(Cc1ccccc1)NS(=O)(=O)c1cccc2nsnc12` (stereo not drawn) gave ClpP mod inactive.
Cc1cc(C)cc(OCC(=O)N(Cc2ccco2)Cc2ccccc2Cl)c1 was read as ClpP mod inactive.
Screening O=C(Nc1nc2nc(-c3ccccc3)cc(-c3ccccc3)n2n1)c1ccco1 returned uPA surface inh inactive, Sfp PPTase inh inactive, ClpP mod 7.9µM, TCR act inactive and ClpP validation 12µM.
Screening Nc1nc(N)c2c(ccc3c2ccn3Cc2cccc([N+](=O)[O-])c2)n1 returned ClpP mod inactive.
Cc1cccnc1Nc1nc(-c2ccccn2)cs1 was read as uPA surface inh inactive, Sfp PPTase inh inactive, ClpP mod inactive and TCR act inactive.
`COc1ccc(CCNC(=O)c2cc(C)nc3c2c(C)nn3-c2ccc(C)cc2)cc1OC` gave ClpP mod inactive.
For COc1ccc(-n2c(=O)c(-c3cc(F)cc(F)c3)nc3cnc(N(C)C)nc32)cc1 the results were Sfp PPTase inh inactive.
For O=C(O)c1cccc(-n2cccc2C=C2C(=O)c3ccccc3C2=O)c1 the results were uPA surface inh inactive, Sfp PPTase inh inactive and TCR act inactive.
Screening COc1ccc(S(=O)(=O)N2CCN(CC(=O)Nc3cc(OC)cc(OC)c3)CC2)cc1 returned uPA surface inh inactive, Sfp PPTase inh inactive, ClpP mod inactive, TCR act inactive and ClpP validation inactive.
For CC(=O)N1CCc2c(sc(NC(=O)C3CCCN3S(=O)(=O)c3cccs3)c2C(N)=O)C1 (stereo not drawn) the results were uPA surface inh inactive, ClpP mod 4µM, TCR act inactive and ClpP validation inactive.
Screening CCOC(=O)c1cc2n(n1)C(C(F)(F)F)CC(C)N2 (stereo not drawn) returned uPA surface inh inactive, Sfp PPTase inh inactive, ClpP mod inactive, TCR act inactive and ClpP validation inactive.
`Fc1ccc2nc(Nc3nc4c(F)cc(F)cc4s3)sc2c1` gave uPA surface inh inactive, Sfp PPTase inh inactive, ClpP mod 8.9µM, TCR act inactive and ClpP validation inconclusive.
`COc1nc(Nc2ccc(-c3nc4ccccc4o3)cc2)nc(N2CCOCC2)n1` gave uPA surface inh inactive, ClpP mod 8.9µM, TCR act inactive and ClpP validation 19µM.
For Fc1ccc2nc(Nc3nc4cc5c(cc4s3)OCCO5)sc2c1 the results were uPA surface inh inactive, Sfp PPTase inh inactive, ClpP mod 6.3µM, TCR act inactive and ClpP validation 3.9µM.
`CSc1ncc(Cl)c(C(=O)NCc2ccc(C)cc2)n1` gave ClpP mod inactive.
For COCCNC(=O)CSc1nnc2[nH]c(=O)cc(C)n12 the results were ClpP mod inactive.
Screening COc1ccc(-c2coc3cc(OC(C)=O)c(OC)cc3c2=O)cc1 returned uPA surface inh inconclusive, ClpP mod inactive, TCR act inactive and ClpP validation inactive.
For Cc1nc2ccc([N+](=O)[O-])cc2c(=O)n1Cc1ccccc1Br the results were uPA surface inh inactive, Sfp PPTase inh inactive, ClpP mod inactive, TCR act inactive and ClpP validation inactive.
COc1ccc(N(C(=O)c2ccccc2)S(=O)(=O)c2ccc3c(c2)n(C)c(=O)n3C)cc1 was read as ClpP mod inactive.
Screening O=S(=O)(Nc1cccc(-c2cn3cccnc3n2)c1)c1ccc(Cl)cc1 returned uPA surface inh inactive, Sfp PPTase inh inactive, ClpP mod 7.1µM, TCR act inactive and ClpP validation 24µM.
`CCN(CC)S(=O)(=O)c1ccc(OC)c(NC(=O)c2ccc([N+](=O)[O-])cc2)c1` gave uPA surface inh inactive, Sfp PPTase inh inactive and TCR act inactive.
Screening CCOC(=O)N1CCN(C(=O)c2ccc(S(=O)(=O)Nc3ccc(C)cc3)cc2)CC1 returned uPA surface inh inactive, ClpP mod inactive, TCR act inactive and ClpP validation inactive.
`Cc1cc(N2CCOCC2)nc2ccc(NC(=O)CCC(=O)N3CCCCC3)cc12` gave uPA surface inh inactive, Sfp PPTase inh inactive, ClpP mod 7.1µM, TCR act inactive and ClpP validation 24µM.
